From PubChem
Compounds with a hit are over-represented: about 4.7% of the library has one in this group of screens.
DSG3 Ab inh = inhibitors of pemphigus antibody binding to human desmoglein-3; P32926; DSG3-coupled beads, scFv-anti-DSG3-GFP binding, flow cytometry; hits give low values; binding (percent of control), % at 10 µM; 310,000 tested, 0.48% active; AID 588358;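 active means binding more than 3 SD below its plate's average and above zero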;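 further: hits lower antibody fragment binding to DSG3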
ADAM10 inh = ADAM10 inhibition, QFRET primary screen; O14672; recombinant ADAM10, EDANS/DABCYL FRET peptide cleavage, 3 h; inhibition, % at 7 µM; 370,000 tested, 0.62% active;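 active means inhibition above a per-campaign cutoff equal to the mean of compounds falling between control-based bounds plus 3 SD, cut at about 20% in these data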
ADAM17 inh = inhibits human ADAM17. 370,000 tested, 0.83% active. inhibition, % at 6.95 µM. recombinant ADAM17, EDANS/DABCYL FRET peptide cleavage. P78536. AID 720648;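 active means inhibition above the mean of compounds lying between control limits plus 3 SD, set per campaign, cut at about 8.5% in these data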
rCAG RNA binder = molecules binding r(CAG) RNA repeats; r(CAG) RNA repeat, TO-PRO-1 dye displacement fluorescence; inhibition, % at 3 µM; 370,000 tested, 1.3% active; AID 651821;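 active means inhibition above the plate cutoff, the mean of all test compounds on that plate plus 3 SD, cut at about 35% in these data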;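 further: higher means more dye released from RNA so lower well fluorescence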
MPTP inh = blocks calcium-induced mitochondrial swelling; isolated mouse mitochondria, Ca2+ swelling absorbance, 30 min; inhibition, % at 10 µM; 360,000 tested, 1.4% active; AID 602449;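 active means inhibition of 50% or more, scaled per plate between neutral and stimulator controls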
KLK7 zymogen act = activates the human kallikrein-7 zymogen | AID 652039 | 370,000 tested, 0.9% active | purified proKLK7, EDANS-DABCYL substrate fluorescence; 100% is mature enzyme control, 0% vehicle | P49862 | activation, % at 7 µM;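 active means activation above the mean of all tested compounds plus 3 SD, computed per campaign excluding outliers beyond control limits, cut at about 13% in these data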
Target sequence (P49862 whole entry, looked up): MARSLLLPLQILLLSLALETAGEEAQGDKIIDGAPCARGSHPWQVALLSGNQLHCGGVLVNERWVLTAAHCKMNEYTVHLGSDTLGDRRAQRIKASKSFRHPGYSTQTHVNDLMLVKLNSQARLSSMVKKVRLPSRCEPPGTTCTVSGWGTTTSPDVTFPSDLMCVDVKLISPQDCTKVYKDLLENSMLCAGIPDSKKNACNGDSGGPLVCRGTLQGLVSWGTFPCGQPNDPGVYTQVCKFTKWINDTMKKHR
ADAM10 counter = counter-screen for ADAM17 exosite inhibitors: inhibitors of human ADAM10. shares compounds with ADAM17 inh. recombinant ADAM10, EDANS/DABCYL FRET peptide cleavage, 3 h. inhibition, % at 6.95 µM. 2,900 tested, 47% active. AID 743256;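 active means mean inhibition over the triplicate runs exceeds the activity threshold set in the earlier primary screen, cut at about 20% in these data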
ADAM17 confirm = human ADAM17 inhibition, confirmation | shares compounds with ADAM17 inh | recombinant ADAM17, EDANS/DABCYL QFRET peptide cleavage | inhibition, % at 6.95 µM | 2,900 tested, 65% active | AID 743257;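 active means mean inhibition across replicates above the hit cutoff set in the primary screen, cut at about 8.5% in these data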
Numbers stand for hits; - = inactive; . = not tested or not shown.

SMILES	DSG3 Ab inh	ADAM10 inh	ADAM17 inh	rCAG RNA binder	MPTP inh	KLK7 zymogen act	ADAM10 counter	ADAM17 confirm
Cc1ccc(C2C3CSCC=C3C(C#N)=C(N)C2(C#N)C#N)cc1 (stereo not given)	-	-	-	-	-	-	.	.
CC(C)CNS(=O)(=O)CC1NCc2ccccc21 (stereo not given)	.	-	-	-	.	-	.	.
Cc1cnc(C(=O)OC(C)C(=O)Nc2ccc3c(c2)OCCO3)cn1 (stereo not given)	-	-	9.9	-	-	-	-	14
Cc1ccc(-c2[nH]nc(N)c2N=Nc2ccccc2C)cc1	-	-	9.7	-	-	-	25.0	16.2
CC1=CC(C)(C)N2C(=O)C3(SCC(=O)N3c3ccc(F)cc3)c3cc(C)cc1c32 (stereo not given)	-	-	9.5	-	-	-	21	12
COc1ccc(-c2cc(C(=O)N3CCCCCC3)c3cc(C)ccc3n2)cc1	.	-	-	-	-	-	.	.
COc1ccc(OC)c(NS(=O)(=O)c2ccc(SC)cc2)c1	-	-	-	-	-	-	.	.
COc1ccc(CCN(Cc2ccccn2)C(=S)Nc2ccccc2Cl)cc1OC	.	-	8.7	-	-	-	-	-
CNC(=O)c1[nH]cnc1C(=O)N[C@@H](Cc1ccccc1)C(=O)OC(C)(C)C	-	-	-	-	-	-	.	.
O=C(OCc1nc2scc(-c3ccccc3)c2c(=O)[nH]1)c1cc(Cl)ccc1[N+](=O)[O-]	-	-	8.6	-	-	-	-	-
CC(C)c1ccc(NC(=O)C2CCCN(S(=O)(=O)c3ccc4c(c3)C(C)(C)C(=O)N4C)C2)cc1 (stereo not given)	-	-	9.6	-	-	-	-	8.8
Cn1c(-c2cc3ccccc3oc2=O)nc2ccccc21	-	-	-	-	-	-	.	.
CCOC(=O)C1=CCN(S(=O)(=O)c2ccccc2F)C1c1cccc(Br)c1 (stereo not given)	.	-	9.2	-	-	-	-	9.5
Cc1ccccc1OCCC(=O)OCC(=O)Nc1cc(S(=O)(=O)N2CCOCC2)ccc1Cl	-	-	11	-	-	-	-	-
COC(=O)C1=C(C)N=C2SC(C)C(=O)N2C1c1cccs1 (stereo not given)	-	-	9.6	-	-	-	-	-
COc1ccc(CNc2oc(COc3ccc(Cl)cc3)nc2C#N)cc1	-	-	11	-	-	-	31	16
CCOc1ccc(OCC(=O)N(C)c2c(N)n(Cc3ccccc3)c(=O)[nH]c2=O)cc1	-	-	-	-	-	-	.	.
O=S(Cc1ccc(Br)cc1)Cc1nnc(SCc2ccc(Cl)cc2)n1-c1ccccc1 (stereo not given)	-	-	8.6	-	-	-	27	15
COc1ccc(C2CC(=O)C(c3ccc(Br)cc3)=CN2Cc2ccccc2)cc1 (stereo not given)	.	-	-	-	.	-	.	.
O=[N+]([O-])c1cccc(-c2c(-c3ccccc3)ncc3ccc(F)cc23)c1	-	-	11	-	-	-	-	-
COc1ccccc1C(=O)OCC(=O)NC(C)CCc1ccccc1 (stereo not given)	-	-	-	-	-	-	.	.
COCCNC(=S)N1C[C@H]2CON(C)[C@H]2C[C@H]1c1ccccc1Br	.	-	9.4	-	.	-	-	-
COc1ccc(Cl)cc1NC(=S)NCc1ccccn1	-	-	8.7	-	-	-	-	-
Cc1ccc(S(=O)(=O)Oc2cccc([N+](=O)[O-])c2)cc1	-	-	-	-	-	-	.	.
O=C(N[C@@H]1C/C=C\C[C@@H](CC(=O)N(CCO)Cc2ccccc2)C(=O)NCCOC1=O)OCC1c2ccccc2-c2ccccc21	-	.	.	.	-	.	.	.
O=C(CCNc1ccc(Cl)cc1)c1cccs1	.	-	-	-	-	-	.	.
